In PubChem BioAssay (Tox21) one finds Potency data, which are given here for 8 compounds.

A short description of assay [1]: Nuclear factor erythroid 2-related factor 2/antioxidant responsive element (Nrf2/ARE) small molecule agonists: luciferase reporter gene qHTS assay in human keratinocytes (AID 1919969). Further: nearly all actives have a fitted effect of over 35% in size. Further: potency means the concentration at half of the fitted maximal effect. A general note: In a reporter assay the amount or activity of a reporter protein is the signal.
Assay [2] has as its target Gonadotropin-releasing hormone receptor (Homo sapiens) (UniProt P30968). Put plainly: Human gonadotropin-releasing hormone receptor (GnRHR) small molecule agonists, calcium flux assay in GnRHR-HEK293 cells (AID 1920063). Further: nearly all actives have a fitted effect of over 35% in size. A digest of the protocol:
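HEK293 cells stably expressing human GnRHR were dye-loaded for 1 h at 37 C. Compound was added in agonist mode and fluorescence (Ex/Em 480/540) recorded kinetically for 3 min. Fifteen concentrations, triplicates.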
(In general: Calcium flux is commonly read through the fluorescence of an indicator in the cells.)

The nature of assay [3]: G protein-coupled receptor (GPCR) small molecule agonists, calcium flux assay: HEK293 wild type cell line counter screen (AID 1920065). A digest of the protocol:
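Wild-type HEK293 cells plated 18 h, loaded with calcium dye 1 h at 37 C, then compounds added in agonist mode (ATP as positive control). Kinetic fluorescence Ex/Em 480/540 recorded 3 min at 1 sec intervals; 15 concentrations, triplicate.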

A short description of assay [4]: p53 small molecule agonists, cell-based qHTS assay with rat liver microsomes: qHTS cell viability counter screen (AID 1963580). Further: nearly all actives have a fitted effect of over 45% in size. The method, boiled down:
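p53RE-bla HCT-116 cells (4,000/well) rested 5 h at 37 C, then given Tox21 compounds in DMSO with rat liver microsomes (0.5 mg/mL final) plus NADPH (0.5 mg/mL final) for 16 h at 37 C. Viability read by CellTiter-Glo luminescence after 30 min at room temperature.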

The nature of assay [5]: p53 small molecule agonists, cell-based qHTS assay: qHTS cell viability counter screen (AID 1963581). Further: nearly all actives have a fitted effect of over 45% in size. The method, boiled down:
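p53RE-bla HCT-116 cells, compounds added 5 h after plating and incubated 16 h at 37 C. Cytotoxicity measured in the same wells as intracellular ATP by CellTiter-Glo luminescence after 30 min at room temperature.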

The target of assay [6] is 5-hydroxytryptamine receptor 2A (Homo sapiens) (UniProt P28223). Nature of the assay: 5-hydroxytryptamine receptor 2A (HTR2A) small molecule antagonists, cell-based qHTS assay (AID 1963586). Further: nearly all actives have a fitted effect of over 45% in size. The method, boiled down:
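Antagonist-mode intracellular calcium assay: DOI (4 nM) added after 5 min compound pre-incubation at room temperature to dye-loaded HTR2A-CHO cells. Fluorescence followed for 3 min, sampled every second.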
In general terms: In qHTS, concentration-response curves come from the screen itself.

Assay [7] shares this target. Put plainly: 5-hydroxytryptamine receptor 2A (HTR2A) small molecule agonists, cell-based qHTS assay (AID 1963587). Further: nearly all actives have a fitted effect of over 30% in size. Further: potency means the concentration at half of the fitted maximal effect. The method, boiled down:
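HTR2A-CHO cells, plated 18 h at 37 C/5% CO2, dye-loaded 1 h at 37 C; compounds in DMSO added by pin tool (agonist mode). Intracellular calcium flux read as kinetic fluorescence on FDSS over 2 min at 1 s intervals.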

The target of assay [8] is Muscarinic acetylcholine receptor M1 (Homo sapiens) (UniProt P11229). Nature of the assay: Cholinergic receptor muscarinic 1 (CHRM1) small molecule antagonists, cell-based qHTS assay (AID 1963588). Further: nearly all actives have a fitted effect of over 40% in size. A digest of the protocol:
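CHRM1-CHO calcium-flux assay, antagonist mode. Cells were seeded 18 h, dye-loaded 1 h at 37 C and given compound for 5 min at RT, then acetylcholine was added at 50nM. FDSS fluorescence was read 3 min; 15 concentrations, three runs.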

For assay [9] the target is unchanged. Nature of the assay: Cholinergic receptor muscarinic 1 (CHRM1) small molecule agonists, cell-based qHTS assay (AID 1963589). Further: nearly all actives have a fitted effect of over 35% in size. The method, boiled down:
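CHO cells stably expressing human CHRM1 were loaded with calcium dye for 1 h at 37 C, then compound was added in agonist mode. Intracellular calcium fluorescence was followed kinetically at 1 s intervals. Fifteen concentrations were tested in three independent runs.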

The nature of assay [10]: cAMP Responsive Elements (CRE) small molecule agonists, cell-based qHTS assay (AID 1963590). A digest of the protocol:
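CRE-bla HEK 293T cells, 2,000/well in DMEM with 10% dialyzed FBS and 25 mM HEPES, pre-incubated 18 h at 37 C, then exposed to compound 3 h at 37 C. Beta-lactamase reporter read with LiveBLAzer B/G FRET substrate after 2 h at room temperature.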

Assay [11] can be described thus: cAMP Responsive Elements (CRE) small molecule antagonists, cell-based qHTS assay (AID 1963591; active means well fitted inhibition curve with a large enough effect in the signal ratio in the repeat runs, not every such curve was filed as active; the % refers to the signal ratio). The method, boiled down:
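CRE-bla HEK293T cells plated 18 h, then given compound plus NKH477 at 0.25 uM final for 3 h at 37C. Beta-lactamase reporter read with LiveBLAzer B/G FRET substrate after 2 h at room temperature.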

Assay [12] addresses Beta-2 adrenergic receptor (Homo sapiens) (UniProt P07550). Nature of the assay: Adrenergic beta2 receptor (ADRB2) small molecule antagonists, cell-based qHTS assay (AID 1963592). Further: series mostly up to about 92 µM; nearly all actives have a fitted effect of over 50% in size. A digest of the protocol:
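Cells (CHO, stable ADRB2 overexpression) incubated 18-20hr at 37C; compounds added from DMSO; agonist mix (1nM isoproterenol, 100uM IBMX, 25uM Ro-20-1724) added; 0.5hr RT; d2-cAMP and anti-cAMP-cryptate added; 1hr RT; 665/615 nm read.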

For assay [13] the target is unchanged. Put plainly: Adrenergic beta2 receptor (ADRB2) small molecule agonists, cell-based qHTS assay (AID 1963593).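 Further: CHO cells stably overexpressing human ADRB2.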 A digest of the protocol: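 CHO cells stably over-expressing ADRB2 were plated overnight at 37C, then dosed with compounds plus a stimulation mix containing 100uM IBMX and 25uM Ro-20-1724 for 0.5hr at room temperature. cAMP was measured by HTRF competition, 1hr.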

In assay [14] the target is D(2) dopamine receptor (Homo sapiens) (UniProt P14416). Put plainly: Dopamine D2 receptor (DRD2) small molecule agonists, cell-based qHTS assay (AID 1963594). Further: nearly all actives have a fitted effect of over 35% in size. Further: potency means the concentration at half of the fitted maximal effect. A digest of the protocol:
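HEK293 cells stably expressing DRD2 were cultured 24 h at 37 C, then given Ro20-1724 (0.1 mM final) and compounds for 10 min at room temperature. NKH477 (200nM) was then added for 30 min. cAMP was read by HTRF.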

Assay [15] has the same target. Nature of the assay: Dopamine D2 receptor (DRD2) small molecule antagonists, cell-based qHTS assay (AID 1963595; active means well fitted inhibition curve with a large enough effect in the signal ratio in the repeat runs, with a control signal flat; the % refers to the signal ratio). A digest of the protocol: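 HEK293 cells stably expressing DRD2, preincubated with 0.1 mM Ro20-1724 and compounds 10 min, were stimulated with 200 nM NKH477 plus 12 nM quinpirole for 30 min at room temperature; cAMP measured by HTRF (665/620 nm).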
The target of assay [16] is KiSS-1 receptor (Homo sapiens) (UniProt Q969F8). Nature of the assay: Human kisspeptin (KISS1R) small molecule agonists, calcium flux assay in KISS1R-HEK293 cells (AID 1920064; active means well fitted activation curve with a large enough effect in the repeat runs). The method, boiled down:
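HEK293 cells stably expressing human KISS1R were loaded with calcium dye for 1 h at 37 C, then given compound; fluorescence (Ex/Em 480/540) was read kinetically for 3 min. Fifteen concentrations, triplicate.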

The nature of assay [17]: p53 small molecule agonists, cell-based qHTS assay with human liver microsomes (AID 1963577).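 Further: p53 response element beta-lactamase reporter cells with liver microsomes plus NADPH.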 The method, boiled down: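 Steps: plate p53RE-bla cells, incubate 5 h at 37 C; add compound in DMSO; add microsomes (0.5 mg/mL final) and NADPH (0.5 mg/mL final); incubate 16 h at 37 C; add LiveBLAzer, 2 h RT; read fluorescence.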
The nature of assay [18]: p53 small molecule agonists, cell-based qHTS assay with rat liver microsomes (AID 1963578). A digest of the protocol:
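Metabolic activation is supplied by rat liver microsomes with NADPH (each 0.5 mg/mL final). p53RE-bla cells incubate with compound 16 h at 37 C; reporter activity is measured by LiveBLAzer fluorescence.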

A short description of assay [19]: p53 small molecule agonists, cell-based qHTS assay (AID 1963582; active means well fitted activation curve with a large enough effect in the signal ratio in the repeat runs, not every such curve was filed as active; the % refers to the signal ratio). The method, boiled down:
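p53RE-bla reporter cells, compounds added in DMSO after 5 h plating, incubated 16 h at 37 C. Beta-lactamase read via 2 h room-temperature LiveBLAzer B/G FRET substrate, fluorescence intensity.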

A short description of assay [20]: p53 small molecule agonists, cell-based qHTS assay with human liver microsomes: qHTS cell viability counter screen (AID 1963579). Further: nearly all actives have a fitted effect of over 45% in size. A digest of the protocol:
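After the 460/530 nm beta-lactamase read, CellTiter-Glo was added to the same wells and luminescence measured after 30 min at room temperature, giving viability of p53RE-bla cells treated 16 h with compounds plus microsomes and NADPH.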

Records with an inconclusive call do not appear. The source made the active and inactive calls. Unless noted, the call rests on the fitted dose curve.

D(2) dopamine receptor (Homo sapiens), sequence (P14416 whole entry, looked up): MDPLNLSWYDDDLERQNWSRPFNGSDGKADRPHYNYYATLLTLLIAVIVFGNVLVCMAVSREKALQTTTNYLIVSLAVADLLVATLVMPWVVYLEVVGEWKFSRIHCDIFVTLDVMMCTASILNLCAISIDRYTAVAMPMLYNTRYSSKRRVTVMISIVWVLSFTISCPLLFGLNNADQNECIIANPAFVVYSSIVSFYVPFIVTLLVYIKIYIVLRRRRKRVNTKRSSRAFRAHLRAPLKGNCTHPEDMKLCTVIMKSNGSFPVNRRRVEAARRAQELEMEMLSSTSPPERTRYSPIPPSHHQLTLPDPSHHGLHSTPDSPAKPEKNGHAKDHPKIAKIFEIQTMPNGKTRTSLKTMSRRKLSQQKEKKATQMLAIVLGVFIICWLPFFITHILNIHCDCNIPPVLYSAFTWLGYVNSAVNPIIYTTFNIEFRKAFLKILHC
5-hydroxytryptamine receptor 2A (Homo sapiens), sequence (P28223 whole entry, looked up): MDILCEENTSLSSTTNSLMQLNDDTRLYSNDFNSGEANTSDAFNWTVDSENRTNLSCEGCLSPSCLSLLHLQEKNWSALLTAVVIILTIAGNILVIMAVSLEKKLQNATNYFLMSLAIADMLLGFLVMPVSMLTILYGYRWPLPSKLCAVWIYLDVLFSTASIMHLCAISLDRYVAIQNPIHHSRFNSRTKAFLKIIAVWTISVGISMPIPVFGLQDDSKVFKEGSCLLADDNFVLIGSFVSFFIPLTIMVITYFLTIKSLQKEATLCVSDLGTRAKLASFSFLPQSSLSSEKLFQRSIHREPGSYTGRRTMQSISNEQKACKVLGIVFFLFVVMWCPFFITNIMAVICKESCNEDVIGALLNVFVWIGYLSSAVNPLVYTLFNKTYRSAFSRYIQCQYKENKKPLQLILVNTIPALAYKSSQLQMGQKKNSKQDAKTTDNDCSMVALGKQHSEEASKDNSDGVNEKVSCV
Gonadotropin-releasing hormone receptor (Homo sapiens), sequence (P30968 whole entry, looked up): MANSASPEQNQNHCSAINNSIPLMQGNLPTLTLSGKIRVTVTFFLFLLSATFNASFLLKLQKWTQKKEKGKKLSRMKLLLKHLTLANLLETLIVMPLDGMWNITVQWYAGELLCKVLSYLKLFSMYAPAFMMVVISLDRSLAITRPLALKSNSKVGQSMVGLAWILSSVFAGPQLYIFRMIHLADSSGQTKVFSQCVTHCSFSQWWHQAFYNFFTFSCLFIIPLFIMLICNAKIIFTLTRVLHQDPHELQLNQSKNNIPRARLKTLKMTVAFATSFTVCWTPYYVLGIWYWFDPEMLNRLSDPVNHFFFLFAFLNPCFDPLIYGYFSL
Muscarinic acetylcholine receptor M1 (Homo sapiens), sequence (P11229 whole entry, looked up): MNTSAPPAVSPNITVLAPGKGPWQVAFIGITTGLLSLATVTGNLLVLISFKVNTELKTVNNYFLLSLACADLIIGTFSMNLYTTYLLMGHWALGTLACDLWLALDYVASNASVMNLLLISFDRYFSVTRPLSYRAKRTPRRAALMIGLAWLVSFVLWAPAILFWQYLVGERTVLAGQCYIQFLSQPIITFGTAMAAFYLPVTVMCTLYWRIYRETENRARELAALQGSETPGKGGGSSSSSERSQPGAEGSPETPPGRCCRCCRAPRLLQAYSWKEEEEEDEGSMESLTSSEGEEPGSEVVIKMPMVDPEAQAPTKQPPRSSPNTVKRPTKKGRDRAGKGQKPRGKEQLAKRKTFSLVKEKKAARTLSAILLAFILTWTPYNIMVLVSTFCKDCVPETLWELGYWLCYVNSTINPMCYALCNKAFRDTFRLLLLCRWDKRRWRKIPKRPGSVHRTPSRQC
KiSS-1 receptor (Homo sapiens), sequence (Q969F8 whole entry, looked up): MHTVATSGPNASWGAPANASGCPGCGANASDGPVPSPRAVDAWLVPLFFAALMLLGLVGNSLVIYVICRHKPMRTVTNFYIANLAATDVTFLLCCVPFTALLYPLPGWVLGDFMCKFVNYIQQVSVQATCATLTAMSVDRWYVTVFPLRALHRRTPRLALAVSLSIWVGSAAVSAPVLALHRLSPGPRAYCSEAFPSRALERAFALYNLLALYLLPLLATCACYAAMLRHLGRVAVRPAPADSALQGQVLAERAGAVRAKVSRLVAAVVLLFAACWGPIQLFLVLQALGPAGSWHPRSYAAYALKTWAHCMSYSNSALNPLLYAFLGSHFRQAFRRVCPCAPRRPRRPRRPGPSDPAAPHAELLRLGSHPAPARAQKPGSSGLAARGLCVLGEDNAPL
Beta-2 adrenergic receptor (Homo sapiens), sequence (P07550 whole entry, looked up): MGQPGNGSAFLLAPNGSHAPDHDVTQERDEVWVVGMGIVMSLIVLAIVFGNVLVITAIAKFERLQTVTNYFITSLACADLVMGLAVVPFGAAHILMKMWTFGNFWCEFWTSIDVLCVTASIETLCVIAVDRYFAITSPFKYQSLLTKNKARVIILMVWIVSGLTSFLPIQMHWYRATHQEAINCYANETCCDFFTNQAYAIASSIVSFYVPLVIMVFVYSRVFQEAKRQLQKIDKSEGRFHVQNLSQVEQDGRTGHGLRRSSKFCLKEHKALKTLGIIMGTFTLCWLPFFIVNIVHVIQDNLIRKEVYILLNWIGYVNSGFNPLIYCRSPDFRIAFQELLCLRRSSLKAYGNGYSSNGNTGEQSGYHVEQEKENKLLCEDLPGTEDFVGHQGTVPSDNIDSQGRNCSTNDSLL

Turning to `O=S1(=O)CCCC1`, the Potency entry in [1], in [2], in [3], in [4], in assay [5] and in [6] was “inactive” throughout. Further, the Potency entry in [7], in assay [8], in assay [9], in [10], in [11] and in [12] was “inactive” throughout. Moreover, the Potency entry in assay [13], in [14] and in assay [15] was “inactive” each time.
With `CCCCCCCCCCCC(=O)[O][Sn]([CH2]CCC)([CH2]CCC)[O]C(=O)CCCCCCCCCCC`, in [1], the Potency was 33.5 µM (active). Also, the Potency result in assay [16], in assay [3], in [17], in assay [18], in [4] and in assay [5] was “inactive” each time. Further, the Potency result in assay [19], in [6], in assay [8], in assay [9], in assay [11] and in assay [12] was “inactive” in each case. Further, the Potency result in assay [13], in assay [14] and in assay [15] was “inactive” each time.
With `CC(CN)CC(C)(C)CCN` (stereo not drawn), the Potency result in assay [1], in assay [16], in assay [3], in assay [17], in assay [18] and in assay [20] was “inactive” throughout. For the same compound, the Potency entry in assay [4], in assay [5], in [19], in assay [6], in assay [7] and in [10] was “inactive” each time. Moreover, the Potency result in [11], in [14] and in assay [15] was “inactive” throughout.
Regarding `O=C1CCc2cc(OCCCCc3nnnn3C3CCCCC3)ccc2N1`, the Potency entry in assay [1], in [2], in [3], in assay [4], in assay [5] and in [12] was “inactive” each time. For the same compound, the Potency entry in assay [13] and in assay [14] was “inactive” throughout.
Turning to `CN1CC[C@H](c2c(O)cc(O)c3c(=O)cc(-c4ccccc4Cl)oc23)[C@H](O)C1`, the Potency in assay [1] is 0.0841 µM (active). The Potency entry in assay [2], in assay [18], in assay [5], in assay [6], in assay [7] and in assay [8] was “inactive” each time. The Potency entry in assay [9], in assay [12], in assay [14] and in assay [15] was “inactive” in each case.
For `O=C1NCC2(CCN(CCc3ccccc3)CC2)O1`, the Potency result in [1], in [2], in [3], in [20], in assay [4] and in assay [5] was “inactive” throughout. Besides, the Potency result in assay [6], in assay [7], in assay [8], in assay [9], in [11] and in assay [12] was “inactive” each time. Also, the Potency result in assay [14] and in assay [15] was “inactive” in each case.
Regarding `CC(C)[C@H]1CC[C@H](C)C[C@@H]1O`, the Potency result in assay [1], in [2], in assay [3], in assay [20], in assay [4] and in [6] was “inactive” throughout. In addition, the Potency result in assay [8], in [9], in [11], in [12] and in assay [15] was “inactive” in each case. Besides, the Potency in assay [14] was 57.9 µM (active).
In the case of `CCC(C)(C)c1cc(O)c(C(C)(C)CC)cc1O`, the Potency was 4.86 µM (active) in [1] and 4.9 µM (active) in assay [7]. The Potency result in assay [16], in [3], in assay [17], in [18], in assay [20] and in assay [4] was “inactive” in each case. Further, the Potency entry in assay [19], in assay [8], in assay [9], in [10], in assay [11] and in [12] was “inactive” in each case. Further, the Potency result in [13], in assay [14] and in [15] was “inactive” each time.
